# The supplement of paper PMC9694430
# Assays:
# Assay in all cases: thermal shift delta Tm vs DMSO control; higher = stronger stabilization (binding)
# Conditions in all cases: 12.5 µM; protein concentration 2 µM
# [1] = tested on: LOC_OS01G57100-cb003
# In short: (§1)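 Compounds dissolved in DMSO were added to purified rice kinase domain constructs, which had been expressed in E. coli, for differential scanning fluorimetry. Each well held 19.5 μl of 2 μM kinase in 100 mM potassium phosphate pH 7.5, 150 mM NaCl, 10% glycerol and 5 × SYPRO Orange. Fluorescence was followed from 25°C to 95°C at a rate of 0.05°C/s. Shifts in Boltzmann-fitted melting temperature are triplicate means relative to DMSO-only protein.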
# [2] = tested on: LOC_OS01G60330-cb001
# In short: as §1
# [3] = tested on: LOC_OS01G60700-cb002
# In short: as §1
# [4] = tested on: LOC_OS01G63280-cb003
# In short: as §1
# [5] = tested on: LOC_OS01G70970-cb002
# In short: as §1
# [6] = tested on: LOC_OS02G07810-cb001
# In short: as §1
# [7] = tested on: LOC_OS02G08530-cb003
# In short: as §1
# [8] = tested on: LOC_OS02G14120-cb001
# In short: as §1
# [9] = tested on: LOC_OS02G17970-cb001
# In short: as §1
# [10] = tested on: LOC_OS02G45750-cb003
# In short: as §1
# [11] = tested on: LOC_OS02G54510-cb004
# In short: as §1
# [12] = tested on: LOC_OS03G04050-cb001
# In short: as §1
# [13] = tested on: LOC_OS03G12390-cb001
# In short: as §1
# [14] = tested on: LOC_OS03G27990-cb004
# In short: as §1
# [15] = tested on: LOC_OS03G50450-cb001
# In short: as §1
# [16] = tested on: LOC_OS03G50810-cb003
# In short: as §1
# [17] = tested on: LOC_OS04G35114-cb001
# In short: as §1
# [18] = tested on: T1, LOC_OS04G38480-cb003
# T1 sequence (whole entry): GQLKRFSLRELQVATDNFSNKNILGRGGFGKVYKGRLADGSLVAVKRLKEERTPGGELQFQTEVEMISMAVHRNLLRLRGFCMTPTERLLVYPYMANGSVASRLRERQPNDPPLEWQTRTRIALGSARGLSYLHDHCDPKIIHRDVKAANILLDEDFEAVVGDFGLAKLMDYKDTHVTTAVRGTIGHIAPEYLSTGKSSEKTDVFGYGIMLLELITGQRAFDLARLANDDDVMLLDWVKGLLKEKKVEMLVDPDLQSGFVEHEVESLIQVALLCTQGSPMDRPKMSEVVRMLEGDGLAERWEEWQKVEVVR
# In short: as §1
# [19] = tested on: T2, LOC_OS04G41100-cb001
# T2 sequence (whole entry): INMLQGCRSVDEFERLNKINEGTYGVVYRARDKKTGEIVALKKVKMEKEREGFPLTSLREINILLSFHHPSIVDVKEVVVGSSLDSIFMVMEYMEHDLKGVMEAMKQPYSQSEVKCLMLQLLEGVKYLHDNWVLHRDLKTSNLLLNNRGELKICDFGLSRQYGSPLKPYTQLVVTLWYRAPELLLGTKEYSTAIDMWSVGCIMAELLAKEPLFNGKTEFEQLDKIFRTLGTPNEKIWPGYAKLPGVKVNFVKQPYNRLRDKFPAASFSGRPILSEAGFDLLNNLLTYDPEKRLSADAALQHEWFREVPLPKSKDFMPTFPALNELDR
# In short: as §1
# [20] = tested on: LOC_OS01G67340-cb003
# In short: as §1
SMILES,thermal shift delta Tm [1] [°C],thermal shift delta Tm [2] [°C],thermal shift delta Tm [3] [°C],thermal shift delta Tm [4] [°C],thermal shift delta Tm [5] [°C],thermal shift delta Tm [6] [°C],thermal shift delta Tm [7] [°C],thermal shift delta Tm [8] [°C],thermal shift delta Tm [9] [°C],thermal shift delta Tm [10] [°C],thermal shift delta Tm [11] [°C],thermal shift delta Tm [12] [°C],thermal shift delta Tm [13] [°C],thermal shift delta Tm [14] [°C],thermal shift delta Tm [15] [°C],thermal shift delta Tm [16] [°C],thermal shift delta Tm [17] [°C],thermal shift delta Tm [18] [°C],thermal shift delta Tm [19] [°C],thermal shift delta Tm [20] [°C]
Cn1cc(C2=C(c3ccc(Cl)cc3Cl)C(=O)NC2=O)c2ccccc21,6.65,11.5,4.75,15.7,7.16,1.24,3.23,12.5,1.77,1.02,0.82,0.78,0.98,0.26,0.6,0.67,1.64,1.13,0.96,–
O=C1Nc2ccc(I)cc2/C1=C/c1cc(Br)c(O)c(Br)c1,7.97,7.94,2.48,–,2.79,3.4,4.19,5.66,3.87,0,1.04,0.81,6.08,2.06,1.49,4.01,1.76,-0.73,0.75,–
CN1CCCN(C(=O)c2cccc(-c3ccc(/C=C4/C(=O)Nc5ccc(Cl)cc54)o3)c2)CC1,1.45,3.07,1.97,1.12,1.61,0.97,3.51,3.94,1.03,5.04,0.59,0.65,3.37,1.12,0.49,2.85,4.61,2.24,1.74,0.39
Cc1nc2c(-c3cnc(N)nc3)nc(N3CCOCC3)nc2n1C(C)C,1.43,0.31,1.66,0.78,–,1.23,1.18,0.05,2.41,0.88,0.46,0.51,0.59,0.15,0.73,0.44,1.59,–,–,0.22
FC(F)(F)c1ccc(Nc2nc3ccc(Oc4ccnc(-c5ncc(C(F)(F)F)[nH]5)c4)cc3[nH]2)cc1 [Raf265 derivative],1.09,1.86,-0.31,–,1.67,2.01,0.35,0.25,2.16,1.97,0.28,0.92,1.89,0.72,1.24,1.68,0.2,2.16,1.09,0.26
CS(=O)(=O)CCNCc1ccc(-c2ccc3ncnc(Nc4ccc(OCc5cccc(F)c5)c(Cl)c4)c3c2)o1 [Lapatinib],3.37,6.75,1.03,–,1.28,1.88,1.24,0.15,1.82,0.06,-0.31,0.53,1.17,0.47,1.2,1.16,2.03,3.11,0.92,1.58
COC(=O)[C@]12CCC(C)(C)C[C@H]1[C@H]1C(=O)C=C3[C@@]4(C)C=C(C#N)C(=O)C(C)(C)[C@@H]4CC[C@@]3(C)[C@]1(C)CC2 [Bardoxolone Methyl],–,-0.58,–,-6.77,-11,0.28,-2.07,-4.67,-0.5,0.78,-3.73,-0.12,-11.6,-4.29,-0.95,-3.78,-4.61,-6.53,-1.7,-5.05
CC(C)=CC[C@@H](O)C1=CC(=O)c2c(O)ccc(O)c2C1=O [Shikonin],–,-0.94,3.41,–,-5.42,0.63,-0.15,-4.81,3.84,0,-0.56,0.62,-4.26,-2.32,-1.22,0,3.21,-2.82,-0.35,-2.36
C#Cc1cccc(Nc2ncnc3cc4c(cc23)OCCOCCOCCO4)c1 [Icotinib],2.43,0.51,1.16,0.89,0.61,0.45,1.31,2.16,1.61,3.3,0.13,0.58,1.26,0.45,0.72,1.31,4.38,3.08,0.38,0.11
CC(=O)O/N=C1/C(c2c(O)[nH]c3cc(Br)ccc23)=Nc2ccccc21 [BIO-acetoxime],-10.7,0.36,-0.6,0.15,-1.11,–,2.87,-2.97,–,9.18,2.31,1.28,-0.22,0.36,-0.71,5.4,5.86,-0.03,0.88,-1.03
C[C@@H](N)c1ccc(C(=O)Nc2ccnc3[nH]ccc23)cc1,0.44,1.35,0.79,0.61,0.39,0.79,0.76,4,1.28,1.52,0.39,0.7,0.27,0.76,0.85,0.77,1.23,2.01,0.85,0.47
